Screening results deposited in PubChem by several laboratories.
Gli-Sufu block – Gli-Sufu pathway antagonists, primary screen, luciferase luminescence, Sufu-KO-LIGHT cells, uHTS; Sufu-KO-LIGHT fibroblasts, Gli luciferase reporter luminescence; inhibition, % at 5 µM; actives 0.74% (n = 340,000); AID 588413, 2011;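 active = inhibition above about 55%, limit read from the data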
NCOA2 inhibitor – inhibition of GAL4-SRC2 driven luciferase reporter, primary screen, SRC2 inhibitor project, cell-based, luminescence; HEK293 GAL4-SRC2 luciferase reporter; inhibition, % at 9 µM; actives 0.17% (n = 370,000); AID 651957, 2012;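 active = inhibition above the mean inhibition of all tested compounds plus 3 SD, set per campaign, cut at about 52% in these data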
SRC3 inh – SRC3 coactivator transcriptional activity inhibitors, primary screen, cell-based, luminescence; Nuclear receptor coactivator 3 (Homo sapiens), Q9Y6Q9; HEK293 GAL4-SRC3 luciferase reporter; inhibition, % at 3.6 µM; actives 0.17% (n = 360,000); AID 588352, 2011;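 active = inhibition above a per-campaign cutoff, the mean of all compounds plus 3 SD, cut at about 60% in these data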;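 note: higher means less SRC3-driven luciferase light from the GAL4 reporter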
LRH-1 inv ag – LRH-1 (NR5A2) inverse agonists, primary screen, cell-based, luminescence, HEK293T, StAR-luciferase reporter | Nuclear receptor subfamily 5 group A member 2 (Homo sapiens), O00482 | LRH-1 transfected, 24 h | inhibition, % at 3.6 µM | actives 0.13% (n = 360,000) | AID 602396, 2012;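 active = inhibition above the mean inhibition of all tested compounds plus 3 SD, cut at about 73% in these data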
NR2F2 inh – NR2F2 transcriptional activity inhibitors, primary screen, cell-based, luciferase reporter, HEK293T, luminescence. actives 0.7% (n = 370,000). inhibition, % at 8.6 µM. HEK293T NGFI-A luciferase reporter;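 active = inhibition above a per-plate cutoff, mean inhibition of test wells between control levels plus 3 SD, cut at about 38% in these data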;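 note: cells cotransfected with COUP-TFII expression vector driving the NGFI-A reporter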
SRC1 inh – SRC1 coactivator transcriptional activity inhibitors, primary screen, cell-based, luminescence; AID 588354, 2011; HEK293 GAL4-SRC1 luciferase reporter; actives 0.12% (n = 360,000); inhibition, % at 3.6 µM; Nuclear receptor coactivator 1 (Homo sapiens), Q15788;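 active = inhibition above the campaign mean plus 3 SD, with each screening campaign given its own cutoff, cut at about 60% in these data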
Gli-Sufu confirm – Gli-SUFU pathway antagonists, confirmation, single concentration, luciferase luminescence, Sufu-KO-LIGHT cells | shares compounds with Gli-Sufu block | Gli luciferase reporter | inhibition, % at 5 µM | actives 40% (n = 2,500) | AID 602428, 2012;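 active = mean inhibition at 5 µM reaching about 45%, limit read from the data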
SufuKO cytotox – cytotoxicity in Sufu-KO-LIGHT cells, confirmation, cytotoxicity control for Gli-SUFU antagonist project, cell-based, ATP luminescence, single concentration | shares compounds with Gli-Sufu block | cytotoxicity, % at 5 µM | actives 32% (n = 2,500) | AID 651994, 2013;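 active = mean cytotoxicity at 5 µM above about 25%, limit read from the data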;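 note: cells exposed to compound overnight for roughly 16 to 18 hours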
Wnt3a cs – Wnt3a reporter signal inhibition, confirmation, counter-screen for Gli-SUFU antagonist project, Wnt-LIGHT cells, luminescence, single concentration. shares compounds with Gli-Sufu block. Wnt3a-driven luciferase reporter. inhibition, % at 6.25 µM. actives 20% (n = 2,500);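 active = mean inhibition above about 25%, limit read from the data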
Numbers stand for hits; - = inactive; . = no result shown. An excerpt weighted towards active compounds, which were near 1.3% of everything screened.

SMILES	Gli-Sufu block	NCOA2 inhibitor	SRC3 inh	LRH-1 inv ag	NR2F2 inh	SRC1 inh	Gli-Sufu confirm	SufuKO cytotox	Wnt3a cs
CCOC(=O)Cn1c(COc2ccccc2OC)[n+](C)c2ccccc21	-	-	-	-	-	-	-	-	-
CC(NNC(=S)N1CCN(c2ccccn2)CC1)c1nccc2ccccc12 (stereo not drawn)	93	-	-	-	-	-	.	.	.
CCCC(=O)NC(c1ccc(Cl)cc1)c1ccc2cccnc2c1O (stereo not drawn)	86	-	-	77	-	-	82	35	71
COc1ccc(N(/N=C2\Sc3ccccc3C2=O)C(C)=O)cc1	-	-	-	-	-	-	.	.	.
Cc1cccc(NC(=O)C2CCCN(C(=O)Nc3ccccc3)C2)c1C (stereo not drawn)	58	-	-	-	-	-	-	-	-
NC(=O)c1ccc(N2CCN(c3ccccc3F)CC2)c([N+](=O)[O-])c1	57	-	-	-	-	-	-	-	-
CCOC(=O)C1(CCOc2ccccc2)CCN(Cc2ccccc2O)CC1	-	-	-	-	-	-	.	.	.
C(=N\Nc1nncc2ccccc12)/c1cccnc1	.	-	.	.	-	.	.	.	.
N#Cc1ccc(OCC(=O)OCC(=O)Nc2sccc2C(N)=O)cc1	-	-	-	-	-	-	-	30	-
COc1ccc(CN(CCN2CCOCC2)C(=O)c2cccc(F)c2F)cc1OC	.	-	.	.	-	.	.	.	.
CCOC(=O)N[C@H](C(=O)N1CCC[C@H]1C(=O)NC1CCCC1)c1ccccc1	.	-	.	.	-	.	.	.	.
COc1ccc(C(CNC(=O)c2cc(S(=O)(=O)N3CCN(c4ccccc4)CC3)ccc2Cl)N(C)C)cc1 (stereo not drawn)	68	-	-	-	-	-	-	-	-
CN(Cc1ccccc1F)C(=O)Cn1c(-c2cncs2)nc2ccccc21	.	-	.	.	-	.	.	.	.
CC(C)n1c(NCCc2ccccc2)nc2c1c(=O)n(C)c(=O)n2C	-	-	-	-	-	-	59	38	-
O=C(Nc1ccc(Cl)c(C(F)(F)F)c1)c1ccncc1	-	-	-	-	-	-	.	.	.
Cc1nc(NC(=O)C(C)(C)C)sc1-c1nc(N)sc1-n1cc(-c2ccccc2)nn1	.	-	.	-	-	.	.	.	.
O=C(N[C@@H]1C/C=C\C[C@@H](CC(=O)N(CCO)Cc2ccccc2)C(=O)NC[C@H](c2ccccc2)OC1=O)OCC1c2ccccc2-c2ccccc21	59	-	-	-	-	-	62	-	-
COc1ccc(N/C(N)=N/c2nc(C)cc(C)n2)cc1	.	-	-	-	-	-	.	.	.
O=C(NC1CCCCN(Cc2cccc(Cl)c2)C1=O)c1ccccn1 (stereo not drawn)	.	-	.	.	-	.	.	.	.
CC1(C)CC(=O)C2=C(C1)Nc1ccccc1NC2c1cccs1 (stereo not drawn)	58	-	-	-	-	-	-	-	-
Cc1cc(C(=O)COC(=O)c2cccc(O)c2)c(C)n1C1CC1	99.0	-	-	-	-	-	-	32.8	64.4
CCCC(=O)NC(c1ccc(C)cc1)c1ccc2cccnc2c1O (stereo not drawn)	89	.	68	85	.	65	85	50	87
CSC1=Nc2ccccc2N=C(N2CCCC2)C1	.	-	.	.	-	.	.	.	.
